# Measurements as given in PMC8384837, “Expanding the binding specificity for RNA recognition by a PUF domain”.
# Residue numbers refer to the chain shown, from its start.
# Tests used:
# Test in all cases: yeast three-hybrid, YBZ-1, SC-Leu-His + 0.5 mM 3-AT, 4 days
# Details in all cases: tags: N-Gal4 AD-HA kept; label: inside an RPR1-promoter hybrid RNA with tandem MS2 sites; ssRNA
# PUM1 PUF domain R1-RRC = PUM1 PUF domain R1-RRC (Homo sapiens, UniProt Q14671 828-1176, S863R;Q867C)
# Summary of the method: (§1)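 Each repeat of the Pumilio-1 PUF domain was randomized at its three base-contacting residues, and these libraries were co-expressed from a centromeric plasmid with matching RNA elements in strain YBZ-1. After four days on SC-Leu (input) or SC-Leu-His + 0.5 mM 3-AT (selection), the repeat regions were PCR-amplified and Illumina-sequenced. The interaction score compares variant frequency between input and selection as a log change, computed in log2 with a pseudocount of 1 for absent variants.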
# PUM1 PUF domain R6-RRK = biological target: T1, PUM1 PUF domain R6-RRK (Homo sapiens, UniProt Q14671 828-1176, N1043R;Y1044R;Q1047K)
# T1 sequence: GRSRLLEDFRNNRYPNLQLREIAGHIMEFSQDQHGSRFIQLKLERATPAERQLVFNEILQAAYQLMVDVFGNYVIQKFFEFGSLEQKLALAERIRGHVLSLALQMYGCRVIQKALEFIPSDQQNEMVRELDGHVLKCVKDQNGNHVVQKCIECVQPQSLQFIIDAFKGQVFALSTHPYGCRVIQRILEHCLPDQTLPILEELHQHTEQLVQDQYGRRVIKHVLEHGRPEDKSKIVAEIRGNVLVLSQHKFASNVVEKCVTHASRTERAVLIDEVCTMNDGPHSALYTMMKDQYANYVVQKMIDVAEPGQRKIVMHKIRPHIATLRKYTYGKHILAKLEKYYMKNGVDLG
# Summary of the method: as §1
# PUM1 PUF domain R8-RRS = PUM1 PUF domain R8-RRS (Homo sapiens, UniProt Q14671 828-1176, N1122R;Y1123R;Q1126S)
# Summary of the method: as §1
# PUM1 PUF domain R8-ARR = PUM1 PUF domain R8-ARR (Homo sapiens, UniProt Q14671 828-1176, N1122A;Y1123R;Q1126R)
# Summary of the method: as §1
# PUM1 PUF domain R5-RHL = PUM1 PUF domain R5-RHL (Homo sapiens, UniProt Q14671 828-1176, C1007R;R1008H;Q1011L)
# Summary of the method: as §1
# PUM1 PUF domain R5-HRE = PUM1 PUF domain R5-HRE (Homo sapiens, UniProt Q14671 828-1176, C1007H;Q1011E)
# Summary of the method: as §1
# PUM1 PUF domain R5-KGK = PUM1 PUF domain R5-KGK (Homo sapiens, UniProt Q14671 828-1176, C1007K;R1008G;Q1011K)
# Summary of the method: as §1
# PUM1 PUF domain R6-TWT = biological target: T2, PUM1 PUF domain R6-TWT (Homo sapiens, UniProt Q14671 828-1176, N1043T;Y1044W;Q1047T)
# T2 sequence: T1 sequence with R216T, R217W, K220T
# Summary of the method: as §1
# PUM1 PUF domain R6-CWV = biological target: T3, PUM1 PUF domain R6-CWV (Homo sapiens, UniProt Q14671 828-1176, N1043C;Y1044W;Q1047V)
# T3 sequence: T1 sequence with R216C, R217W, K220V
# Summary of the method: as §1
# PUM1 PUF domain R6-CWW = biological target: T4, PUM1 PUF domain R6-CWW (Homo sapiens, UniProt Q14671 828-1176, N1043C;Y1044W;Q1047W)
# T4 sequence: T1 sequence with R216C, R217W, K220W
# Summary of the method: as §1
sequence,measurement,setting,value
GGCUAGAACUAGUGGAUCCCCCGGCGCCCGGCGGCUCGAGCCCGGGUAAGUGUAAAUCGUCUGCAUGCCGCCGGGCGCCAUGCCUGCAGGUCGACUCUAGAAAACAUG,binding signal,PUM1 PUF domain R1-RRC,2.87 log2 enrichment (interaction score)
GGCUAGAACUAGUGGAUCCCCCGGCGCCCGGCGGCUCGAGCCCGGGUAAGUGCAAAUAGUCUGCAUGCCGCCGGGCGCCAUGCCUGCAGGUCGACUCUAGAAAACAUG,binding signal,PUM1 PUF domain R6-RRK,4.5 log2 enrichment (interaction score)
GGCUAGAACUAGUGGAUCCCCCGGCGCCCGGCGGCUCGAGCCCGGGUAAGCGUAAAUAGUCUGCAUGCCGCCGGGCGCCAUGCCUGCAGGUCGACUCUAGAAAACAUG,binding signal,PUM1 PUF domain R8-RRS,3.27 log2 enrichment (interaction score)
same,binding signal,PUM1 PUF domain R8-ARR,2.33 log2 enrichment (interaction score)
GGCUAGAACUAGUGGAUCCCCCGGCGCCCGGCGGCUCGAGCCCGGGUAAGUGUCAAUAGUCUGCAUGCCGCCGGGCGCCAUGCCUGCAGGUCGACUCUAGAAAACAUG,binding signal,PUM1 PUF domain R5-RHL,5.23 log2 enrichment (interaction score)
same,binding signal,PUM1 PUF domain R5-HRE,4.28 log2 enrichment (interaction score)
same,binding signal,PUM1 PUF domain R5-KGK,4.24 log2 enrichment (interaction score)
GGCUAGAACUAGUGGAUCCCCCGGCGCCCGGCGGCUCGAGCCCGGGUAAGUGAAAAUAGUCUGCAUGCCGCCGGGCGCCAUGCCUGCAGGUCGACUCUAGAAAACAUG,binding signal,PUM1 PUF domain R6-TWT,4.15 log2 enrichment (interaction score)
same,binding signal,PUM1 PUF domain R6-CWV,1.98 log2 enrichment (interaction score)
GGCUAGAACUAGUGGAUCCCCCGGCGCCCGGCGGCUCGAGCCCGGGUAAGUGUAAAUUGUCUGCAUGCCGCCGGGCGCCAUGCCUGCAGGUCGACUCUAGAAAACAUG,binding signal,PUM1 PUF domain R1-RRC,2.93 log2 enrichment (interaction score)
GGCUAGAACUAGUGGAUCCCCCGGCGCCCGGCGGCUCGAGCCCGGGUAAGUGUAAAUAGUCUGCAUGCCGCCGGGCGCCAUGCCUGCAGGUCGACUCUAGAAAACAUG,binding signal,PUM1 PUF domain R5-RHL,3.44 log2 enrichment (interaction score)
same,binding signal,PUM1 PUF domain R6-TWT,1.62 log2 enrichment (interaction score)
same,binding signal,PUM1 PUF domain R5-HRE,2.59 log2 enrichment (interaction score)
same,binding signal,PUM1 PUF domain R5-KGK,1.56 log2 enrichment (interaction score)
same,binding signal,PUM1 PUF domain R8-RRS,1.39 log2 enrichment (interaction score)
same,binding signal,PUM1 PUF domain R6-CWV,3.39 log2 enrichment (interaction score)
same,binding signal,PUM1 PUF domain R6-CWW,3.56 log2 enrichment (interaction score)
same,binding signal,PUM1 PUF domain R8-ARR,1.18 log2 enrichment (interaction score)
GGCUAGAACUAGUGGAUCCCCCGGCGCCCGGCGGCUCGAGCCCGGGUAAGUGUUAAUAGUCUGCAUGCCGCCGGGCGCCAUGCCUGCAGGUCGACUCUAGAAAACAUG,binding signal,PUM1 PUF domain R5-KGK,1.81 log2 enrichment (interaction score)
